According to PubChem BioAssay (NCATS):
Records with an inconclusive call do not appear. Active and inactive are the calls of the source. Calls come from the whole dose curve; as a rule, active = well fitted inhibition curve with a large enough effect; inconclusive = small, poorly fitted or top-dose-only effect; inactive = flat fitted curve, though single readings scatter.

Legend:
Assay in all cases: qHTS profiling for inhibitors of Plasmodium falciparum proliferation (AID 504749); note: nearly all actives have a fitted effect of over 60% in size
3D7 = settings: P. falciparum in erythrocytes, SYBR Green DNA, 72 h; series mostly up to 12.8 µM
Summary of the method: (§1)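 P. falciparum-infected erythrocytes (0.3% parasitemia, 2.5% hematocrit) incubated with compound 72 h at 37 C, 5% CO2. Parasite DNA detected by SYBR Green after lysis, overnight at room temperature; normalised to 0.29 uM artemisinin and DMSO.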

AS120 = settings: P. falciparum in erythrocytes, SYBR Green DNA, 72 h; series mostly up to 28.7 µM
Summary of the method: as §1

ATS189 = settings: P. falciparum in erythrocytes, SYBR Green DNA, 72 h; series mostly up to 12.8 µM
Summary of the method: as §1

CP185 = settings: P. falciparum in erythrocytes, SYBR Green DNA, 72 h; series mostly up to 12.8 µM
Summary of the method: as §1

CP191 = settings: P. falciparum in erythrocytes, SYBR Green DNA, 72 h; series mostly up to 12.8 µM
Summary of the method: as §1

CP192 = settings: P. falciparum in erythrocytes, SYBR Green DNA, 72 h; series mostly up to 28.7 µM
Summary of the method: as §1

CP194 = settings: P. falciparum in erythrocytes, SYBR Green DNA, 72 h; series mostly up to 12.8 µM
Summary of the method: as §1

CP201 = settings: P. falciparum in erythrocytes, SYBR Green DNA, 72 h; series mostly up to 12.8 µM
Summary of the method: as §1

CP203 = settings: P. falciparum in erythrocytes, SYBR Green DNA, 72 h; series mostly up to 12.8 µM
Summary of the method: as §1

CP247 = settings: P. falciparum in erythrocytes, SYBR Green DNA, 72 h; series mostly up to 12.8 µM
Summary of the method: as §1

CP286 = settings: P. falciparum in erythrocytes, SYBR Green DNA, 72 h; series mostly up to 12.8 µM
Summary of the method: as §1

CP291 = settings: P. falciparum in erythrocytes, SYBR Green DNA, 72 h; series mostly up to 12.8 µM
Summary of the method: as §1

CP305 = settings: P. falciparum in erythrocytes, SYBR Green DNA, 72 h; series mostly up to 12.8 µM
Summary of the method: as §1

DIV30 = settings: P. falciparum in erythrocytes, SYBR Green DNA, 72 h; series mostly up to 12.8 µM
Summary of the method: as §1

GB4 = settings: P. falciparum in erythrocytes, SYBR Green DNA, 72 h; series mostly up to 12.8 µM
Summary of the method: as §1

HB3 = settings: P. falciparum in erythrocytes, SYBR Green DNA, 72 h; series mostly up to 12.8 µM
Summary of the method: as §1

P94_40 = settings: P. falciparum in erythrocytes, SYBR Green DNA, 72 h; series mostly up to 12.8 µM
Summary of the method: as §1

PC49 = settings: P. falciparum in erythrocytes, SYBR Green DNA, 72 h; series mostly up to 12.8 µM
Summary of the method: as §1

TAB109 = settings: P. falciparum in erythrocytes, SYBR Green DNA, 72 h; series mostly up to 12.8 µM
Summary of the method: as §1

TAB113 = settings: P. falciparum in erythrocytes, SYBR Green DNA, 72 h; series mostly up to 12.8 µM
Summary of the method: as §1

Measured: Potency
Potency is the fitted concentration of half-maximal effect.

Cc1cc(/C=C\c2ccc3cc(N(C)C)ccc3[n+]2C)c(C)n1-c1ccccc1
active: 3D7 0.891 µM | AS120 3.16 µM | ATS189 3.16 µM | CP185 1.58 µM | CP191 1.41 µM | CP192 2.03 µM | CP194 2.87 µM | CP201 3.22 µM | CP203 2.28 µM | CP247 3.55 µM | CP286 0.355 µM | CP291 3.61 µM | CP305 2.56 µM | DIV30 2.56 µM | GB4 3.22 µM | HB3 2.82 µM | P94_40 1 µM | PC49 3.16 µM | TAB109 1.41 µM | TAB113 1.78 µM
